Compound activity: PubChem, National Center for Advancing Translational Sciences (NCATS)
The list is not random: actives were taken first. Their share in the collection is about 4.3%.
GLP-1R agonist = qHTS of GLP-1 Receptor Agonists; hit rate 0.007% among 380,000; AID 624172, 2012; Potency, µM (top dose mostly 45.6 µM), for the others: top-dose activation, hits mostly activators; Glucagon-like peptide 1 receptor (Homo sapiens), P43220; HEK293 GLP-1R CRE-luciferase, luminescence, 4-6 h; cells express a hypersensitive GLP-1R form; also: potency is read from the fitted curve at half-maximal effect; % of control where 0% means no effect
Target sequence (P43220 whole entry, looked up): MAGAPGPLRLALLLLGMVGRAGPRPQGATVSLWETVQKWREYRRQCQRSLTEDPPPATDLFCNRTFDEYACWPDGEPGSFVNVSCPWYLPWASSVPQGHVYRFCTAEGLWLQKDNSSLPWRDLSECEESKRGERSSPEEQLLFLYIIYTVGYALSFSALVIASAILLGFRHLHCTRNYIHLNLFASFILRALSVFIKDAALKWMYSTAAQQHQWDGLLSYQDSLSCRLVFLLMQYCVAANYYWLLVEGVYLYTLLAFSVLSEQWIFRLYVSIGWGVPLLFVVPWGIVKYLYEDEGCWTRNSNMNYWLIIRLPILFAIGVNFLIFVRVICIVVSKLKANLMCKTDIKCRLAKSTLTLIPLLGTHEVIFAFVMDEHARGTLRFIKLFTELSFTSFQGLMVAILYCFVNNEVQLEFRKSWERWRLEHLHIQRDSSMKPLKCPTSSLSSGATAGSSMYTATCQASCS
DRD3 agonist = qHTS of D3 Dopamine Receptor Agonist: qHTS; hit rate 0.58% among 410,000; D3R DiscoveRx beta-arrestin cells, luminescence, 90 min; AID 652048, 2013; D(3) dopamine receptor (Homo sapiens), P35462; max activation, %; in the data active = max activation above about 30%; also: 0% is about no effect
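Agonist mode: compounds and dopamine controls were applied to plated cells for 90 min at 37 degrees C after an overnight attachment at 1500 cells/well. Luminescent read-out followed 30 - 60 minutes at room temperature with DiscoveRx detection reagent.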
DRD3 antagonist = qHTS of D3 Dopamine Receptor Antagonist: qHTS; hit rate 2.5% among 360,000; D(3) dopamine receptor (Homo sapiens), P35462; max response, negative = inhibition, %; D3R cells, DiscoveRx beta-arrestin luminescence, antagonist mode; hits give low values; AID 652054, 2013; in the data active = max response below about -50%; inconclusive = no clear call, values can overlap the other calls; also: % is scaled to controls: 0 for no effect and ±100 for the full control effect
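Cells expressing the human receptor were seeded at 1500 cells/well, incubated overnight at 37 degrees C in 5% CO2, then exposed to library compounds with dopamine controls for 90 minutes at 37 degrees C before luminescent detection.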
GLP-1R inv ag = qHTS of GLP-1 Receptor Inverse Agonists (Inhibition Mode); Glucagon-like peptide 1 receptor (Homo sapiens), P43220; HEK293 GLP-1R CRE-luciferase, luminescence, 24 h; GLP-1R form is constitutively active; Potency, µM (highest dose often 38.3 µM), for inactives: at the highest dose activity change, negative = inhibition, most hits filed as inhibitors; hit rate 1.6% among 410,000; AID 624417, 2012; also: potency is read from the fitted curve at half-maximal effect; % is scaled to controls: 0 for no effect and ±100 for the full control effect; nearly all actives have a fitted effect of over 55% in size
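Cells are plated, allowed 12 hours at 37 deg C, then treated with compounds for 24 hr before luciferase detection reagent is added and luminescence is read after 12 min at room temperature. The HEK293 line carries constitutively active GLP-1R with a cAMP-responsive reporter.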
The depositor's hits bear a star; [ ] = remark or other dose. Unless noted, calls follow the shape of the dose curve; as a rule, active = well fitted curve in the direction sought with a large enough effect; inconclusive = small, poorly fitted or top-dose-only effect, or another doubt; inactive = no such curve, though single readings can be large; an effect the other way counts as inactive or inconclusive.

How did ClCCN(CCCl)c1ccc(C2=NCCc3ccccc32)cc1 do in these assays?
GLP-1R agonist: -3%; DRD3 agonist: 2; DRD3 antagonist: -15; GLP-1R inv ag: inconclusive

Results for Cc1ccc(CN2CCCC(C(=O)c3sccc3C)C2)o1 (stereo not drawn) ?
GLP-1R agonist: 5%; DRD3 agonist: -24; DRD3 antagonist: -52*; GLP-1R inv ag: inconclusive

Results for COC(=O)C1=C(c2ccc(OC(F)(F)F)cc2)C[C@@H]2CC[C@H]1N2C(=O)NCc1cccc2ccccc12 ?
GLP-1R agonist: 1%; DRD3 agonist: -7; DRD3 antagonist: -13; GLP-1R inv ag: 7.9µM*

Results for N#CC(C#N)=NNc1ccc([N+](=O)[O-])cc1 ?
GLP-1R agonist: -10%; DRD3 agonist: -10; DRD3 antagonist: inconclusive; GLP-1R inv ag: 2.2µM*

What do the screens show for `COc1ccccc1N1CCN(Cc2cnc(-c3ccccc3)[nH]2)CC1`?
GLP-1R agonist: 0%; DRD3 agonist: -27; DRD3 antagonist: -83*; GLP-1R inv ag: -4%

Results for COC(=O)C1=CN(c2ccc(C(C)(C)C)cc2)C(N)=C(C#N)C1c1cccc([N+](=O)[O-])c1 (stereo not drawn) ?
DRD3 agonist: 0; DRD3 antagonist: -11; GLP-1R inv ag: inconclusive

How did Nc1cc(Cl)c2nonc2c1[N+](=O)[O-] do in these assays?
GLP-1R agonist: -31%; DRD3 agonist: -15; DRD3 antagonist: -58*; GLP-1R inv ag: inconclusive

How did C[N+]1(C)[C@@H]2CC(OC(=O)[C@@H](CO)c3ccccc3)C[C@@H]1[C@H]1O[C@H]12 (stereo partly drawn) do in these assays?
GLP-1R agonist: 0%

How did CC1(Cc2ccc(C(F)(F)F)nc2)C(=O)Nc2cc(-c3ccccc3Cl)ccc21 (stereo not drawn) do in these assays?
GLP-1R agonist: 5%; DRD3 agonist: -2; DRD3 antagonist: -9; GLP-1R inv ag: inconclusive

How did S=C=Nc1cccc(C2(N3CCCCC3)CCCCC2)c1 do in these assays?
GLP-1R agonist: 20%; DRD3 agonist: 84*; DRD3 antagonist: 12; GLP-1R inv ag: 8.9µM*

What do the screens show for `CC(NCc1ccc(Cl)c(Cl)c1)C(O)c1ccccc1` (stereo not drawn)?
GLP-1R agonist: 22%; DRD3 agonist: -37; DRD3 antagonist: -65*; GLP-1R inv ag: 0%

What do the screens show for `Cc1c(N)nc([C@@H](CC(N)=O)NC[C@H](N)C(N)=O)nc1C(=O)N[C@H](C(=O)N[C@H](C)[C@H](O)[C@H](C)C(=O)N[C@@H](C(=O)NCCc1nc(-c2nc(C(=O)NCCC[S+](C)C)cs2)cs1)[C@H](C)O)[C@H](O[C@@H]1O[C@@H](CO)[C@@H](O)[C@H](O)[C@@H]1O[C@H]1O[C@H](CO)[C@H](O)[C@H](OC(N)=O)[C@@H]1O)c1cnc[nH]1`?
GLP-1R agonist: -6%

Results for O=C(NCc1ccc2c(c1)CCN2C(=O)c1ccccc1)Nc1cccc(C(F)(F)F)c1 ?
DRD3 agonist: -25; GLP-1R inv ag: 4µM*

How did CCc1cc(OC)c(CC(C)N)cc1OC (stereo not drawn) do in these assays?
GLP-1R agonist: 7%[96 µM]

What do the screens show for `Cc1ccc(NC(=O)C2CCN(C(=O)c3cnn(-c4ccccc4)c3-n3cccc3)CC2)cc1Cl`?
DRD3 agonist: 3; GLP-1R inv ag: inconclusive

Results for Cc1ccc(S(=O)(=O)N2CCC(C(=O)OCc3ccccc3)CC2)cc1C ?
GLP-1R agonist: 13%; DRD3 agonist: -4; DRD3 antagonist: -3; GLP-1R inv ag: 10µM*

What do the screens show for `CC(C)Oc1ccc(CNC(=O)Oc2ccccc2)cc1`?
GLP-1R agonist: -4%; DRD3 agonist: -3; DRD3 antagonist: -7; GLP-1R inv ag: inconclusive

Results for Clc1ccc(OCC#CCN2CCOCC2)cc1 ?
GLP-1R agonist: 9%; DRD3 agonist: 2; DRD3 antagonist: 6; GLP-1R inv ag: -19%

How did O=C1C=CC(=O)C2C1C1(Cl)C(Cl)=C(Cl)C2(Cl)C1(Cl)Cl (stereo not drawn) do in these assays?
GLP-1R agonist: -3%; DRD3 agonist: -1; DRD3 antagonist: 6; GLP-1R inv ag: 3.2µM*

How did COCCCN1CCN(c2nnc3n2-c2sc(Br)cc2C(c2ccccc2Cl)=NC3)CC1 do in these assays?
GLP-1R agonist: 3%; DRD3 agonist: -6; DRD3 antagonist: -57*; GLP-1R inv ag: 0%

What do the screens show for `O=C1C(Cl)=CC(=Nc2ccc(O)cc2)C=C1Cl`?
GLP-1R agonist: 0%; DRD3 agonist: -1; DRD3 antagonist: inconclusive; GLP-1R inv ag: 75%

How did CC1=C(N2CC2)C(=O)C(CO)=C(N2CC2)C1=O do in these assays?
GLP-1R agonist: -37%; DRD3 agonist: -36; DRD3 antagonist: -96*; GLP-1R inv ag: inconclusive

What do the screens show for `Nc1cc(N2CCNCC2)ccc1[N+](=O)[O-]`?
GLP-1R agonist: -2%; DRD3 agonist: -8; DRD3 antagonist: -17; GLP-1R inv ag: 9%

How did COc1ccc(-n2nnnc2C(CCc2ccccc2)N2CCC(n3c(=O)[nH]c4ccccc43)CC2)cc1 (stereo not drawn) do in these assays?
GLP-1R agonist: -21%; DRD3 agonist: 19; DRD3 antagonist: 94; GLP-1R inv ag: inconclusive

What do the screens show for `CN1CCN(Cc2ccc(N)cc2)CC1`?
GLP-1R agonist: -4%; DRD3 agonist: 7; DRD3 antagonist: -5; GLP-1R inv ag: -20%

How did C/C(=N\NP(=S)(c1ccccc1)c1ccccc1)c1ccc(O)cc1O do in these assays?
GLP-1R agonist: 16%; DRD3 agonist: -2; DRD3 antagonist: 8; GLP-1R inv ag: 11µM*

What do the screens show for `COc1ccc(NC(=O)CCn2cnc3onc(-c4ccc(F)cc4)c3c2=O)cc1OC`?
DRD3 agonist: -6; GLP-1R inv ag: inconclusive

Results for Cc1ccc2c(c1)C1CN(C)CCC1N2 (stereo not drawn) ?
DRD3 agonist: -21

What do the screens show for `CC[C@H](OC(C)=O)C(C[C@H](C)NC)(c1ccccc1)c1ccccc1`?
GLP-1R agonist: 9%[96 µM]

What do the screens show for `C[N+](C)(C)CCOC(=O)C(O)(c1ccccc1)c1ccccc1`?
GLP-1R agonist: 1%; DRD3 agonist: 8

Results for CN1CCN(c2cc([N+](=O)[O-])ccc2Cl)CC1 ?
GLP-1R agonist: 7%; DRD3 agonist: -17; DRD3 antagonist: -99*; GLP-1R inv ag: 2%

How did C1=C(c2c[nH]c3ccccc23)CCN(Cc2ccccc2)C1 do in these assays?
GLP-1R agonist: -4%; DRD3 agonist: -21; DRD3 antagonist: -101*; GLP-1R inv ag: inconclusive

What do the screens show for `O=C(c1ccc(CS(=O)(=O)c2ccc(Br)cc2)o1)N1CCC2(CC1)OCCO2`?
GLP-1R agonist: 27%; DRD3 agonist: 4; DRD3 antagonist: 22; GLP-1R inv ag: -2%

How did CC(C)(C#CC(=O)O)OOC(c1ccccc1)(c1ccccc1)c1ccccc1 do in these assays?
GLP-1R agonist: -6%; DRD3 agonist: -2; DRD3 antagonist: -25; GLP-1R inv ag: 11µM*

How did CC(=O)[O][Hg][c]1ccccc1 do in these assays?
GLP-1R agonist: -11%; DRD3 agonist: -19
